Screening data as filed in PubChem.
The sample as a whole holds a higher share of hits than the screen did.
TDP-43 rescue – rescues yeast from TDP-43 toxicity; yeast TDP-43 toxicity rescue, BacTiter-Glo growth, 24 h; Potency, µM (titrated, usually from 46.1 µM), most hits filed as activators; 45,000 tested, 0.45% active; AID 1347073; active = well fitted activation curve with a large enough effect; note: 0% is about no effect; nearly all actives have a fitted effect of over 55% in size
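TDP-43-expressing yeast, pregrown in raffinose, seeded at OD600 0.02 in galactose medium with compound for 24 hr at 30 deg C. Growth read by BacTiter-Glo luminescence, so rescue of toxicity appears as activation.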
Active calls of the source: *; i = inactive. Potency is the fitted concentration of half-maximal effect.

SMILES | TDP-43 rescue
NC(=O)c1cccc(-c2coc3c(C(=O)NC4CCCCC4)cccc23)c1 | i
CCOC(=O)Nc1ccc2c(c1)N(C(=O)CN1CCN(CCO)CC1)c1ccccc1CC2 | i
Cc1cc2c(c(N3CCOCC3)n1)C(=O)OC2 | i
Cc1nc(NC(=O)c2ccco2)sc1C(=O)O | i
COc1ccccc1CNC(=O)CN1C(=O)NC(Cc2ccccc2)(c2ccccc2)C1=O (stereo not drawn) | i
O=C(Oc1ccc(NC2=NS(=O)(=O)c3ccccc32)cc1)c1cccnc1 | i
Cc1cccc(NC(=S)NCCCN2CCOCC2)c1 | i
Clc1c(-c2ccccc2)nc2ccccn12 | i
O=C(/C(=C\c1ccccc1)c1nc2ccccc2[nH]1)c1ccc(Cl)cc1 | i
Cc1cc(C(=O)NCC(c2ccco2)N(C)C)ccc1[N+](=O)[O-] (stereo not drawn) | i
O=C(/C=C/c1cccc([N+](=O)[O-])c1)NCCSCc1cccc(Cl)c1 | 12.6µM*
CCc1sc(C(=O)Nc2ccc3nc(C)sc3c2)cc1C | 11.2µM*
CC(C)CNC(=O)c1cccc2c(-c3cccnc3)coc12 | i
CN(C(=O)c1ccc(=O)n(Cc2ccc(Cl)cc2)c1)c1ccccc1 | i
Cc1ccc(N(C)S(=O)(=O)c2cccc(C(=O)Oc3ccc4c(C)cc(=O)oc4c3)c2)cc1 | i
CCOc1ccc(S(=O)(=O)N2CCC(C(=O)NCc3ccncc3)CC2)cc1Cl | i
CC1(CCc2ccccc2)NC(=S)N(c2ccccc2)N1 (stereo not drawn) | i
CN(Cc1ccccc1)c1oc(-c2ccco2)nc1C#N | 14.1µM*
COc1ccc(CC(=O)O/N=C(\N)c2cccc([N+](=O)[O-])c2)cc1 | i
Cc1ccc(-c2nnc3c4ccccc4c(C)nn23)cc1NC(=O)c1ccccc1 | i
O=C(O)c1nn(CCOc2c(Cl)cccc2Cl)c(=O)c2ccccc12 | i
COc1cc(C(=O)NNC(=O)c2ccc3c(c2)OCCO3)cc(OC)c1OC | i
Cc1ccccc1OCC(=O)OCn1nnc2ccccc2c1=O | i
Nn1c(=O)c2ccccc2n2c(SCc3ccccc3)nnc12 | i
C=CCNc1ncnc2c1ncn2[C@H]1CN(C2CCCC2)C[C@@H](CO)O1 | i
SMILES | TDP-43 rescue
O=C(CSc1ccc([N+](=O)[O-])cn1)Nc1cc(C(F)(F)F)ccc1N1CCOCC1 | 12.6µM*
O=c1[nH]cnc2scc(-c3ccc(Br)cc3)c12 | i
O=C(c1c[nH]c(C(=O)N2CCN(c3ccccc3F)CC2)c1)c1cccc(Cl)c1Cl | 20µM*
CSc1nc(C(C)C)ccc1CNC(=O)CC(C)c1ccccc1 (stereo not drawn) | i
Cc1ccc(NC(=O)C2CCCN2S(=O)(=O)c2ccc3c(c2)n(C)c(=O)c(=O)n3C)cc1 (stereo not drawn) | i
O=[N+]([O-])c1ccc(-c2ccc(S(=O)(=O)NCCN3CCCC3)cc2)cc1 | i
COc1ccccc1NC(=O)Cc1nnc(SCC(=O)NC2=NCCS2)n1C | i
COCCNC(=O)C1CCCN(C(=O)C2(c3ccc(Cl)cc3)CCCC2)CC1 (stereo not drawn) | i
COc1cc(/C=C/C(=O)c2ccc3c(c2)OCCO3)cc(Br)c1OCC(=O)N(C)C | 15.8µM*
O=C(CN(c1ccccc1)S(=O)(=O)c1ccccc1[N+](=O)[O-])N1CCCC1 | i
CC(O)(c1cccnc1)c1nc(-c2ccc3c(c2)OCO3)cs1 (stereo not drawn) | i
CCc1cccc(C)c1NC(=O)CCCSc1nc2ccccc2s1 | i
Cc1c(OCC(N)=O)ccc2c(-c3ccccc3)cc(=O)oc12 | i
CC1CN(c2nnc(NC(=O)c3ccccc3)s2)CC(C)O1 (stereo not drawn) | i
COc1ccc(-n2nc(C(=O)NCC(=O)NCCCN3CC(C)CC(C)C3)c3ccccc3c2=O)cc1OC (stereo not drawn) | i
CCOC(=O)N1CCN(C(=S)Nc2ccc(C)cc2)CC1 | i
Cc1ccccc1C1C(C#N)=C(N)N(N(C)C)C2=C1C(=O)CC(C)(C)C2 (stereo not drawn) | i
COc1cccc(CNC(=O)CNS(=O)(=O)c2ccc3nc(C)sc3c2)c1 | i
O=C(/C=C/c1ccc(S(=O)(=O)N2CCOCC2)cc1)NC(CO)C(O)c1ccc([N+](=O)[O-])cc1 (stereo not drawn) | i
COc1ccc(Cl)cc1C(=O)OCC(=O)N1CCCC(C)C1 (stereo not drawn) | i
O=C(NC(=S)Nc1cccc2cc(O)ccc12)c1ccccc1Br | 15.8µM*
COc1ccc(N2CCC(CNC(=S)Nc3cccc(C)c3)C2)cc1 (stereo not drawn) | 14.1µM*
CC(=O)c1c(C)[nH]c(C(=O)CSc2nnc(-c3ccco3)o2)c1C | i
O=C(O)CCCNC(=O)c1nn(Cc2ccccc2)c(=O)c2ccccc12 | i
CCCNC(=O)COC(=O)c1c2c(nc3ccccc13)CCC2 | i
SMILES | TDP-43 rescue
CCCN(CC1CC1)C(=S)Nc1ccccc1F | i
Cc1sc(NC(=O)c2ccco2)nc1-c1ccccc1 | 12.6µM*
CC(C)(Oc1ccc(Cl)cc1)C(=O)NCc1ccc(S(N)(=O)=O)cc1 | i
O=C(COC(=O)CCc1ccccc1)Nc1ccc(F)cc1Cl | i
CCOC(=O)c1c(CC(C)C)csc1NC=O | 15.8µM*
CC(=O)Nc1ccc(NC(=O)COC(=O)c2ccc([N+](=O)[O-])o2)cc1 | i
O=C(NCC1CCOCC1)c1cccc2c(-c3cccnc3)coc12 | i
O=C(Cn1cccc1C(=O)c1ccccc1)NCc1ccc(F)cc1 | i
COc1ccc(CNC(=O)c2ccc(-c3ccc(F)c(F)c3)c3ccoc23)cc1OC | i
Nn1c(SCc2cccc(Oc3ccccc3)c2)nnc1C(F)(F)F | 12.6µM*
O=C(NCc1cccs1)C1CCCN(C(=O)Nc2ccccc2)C1 (stereo not drawn) | i
CC1(C(=O)NS(=O)(=O)c2cccc(Cl)c2)CCN1C(=O)CC1CC1 (stereo not drawn) | i
O=C(NC(=S)NN1CCCCC1c1cccnc1)c1ccc(Cl)cc1Cl (stereo not drawn) | i
O=C(/C=C/c1ccncc1)c1ccc2c(c1)OCCO2 | i
O=C(O)c1nn(CCOc2cccc(Br)c2)c(=O)c2ccccc12 | 17.8µM*
COCCNC(=O)C1(C)CCN(C(=O)C2(c3ccc(Cl)cc3)CCCC2)C1 (stereo not drawn) | i
O=C(CCCSc1nc2ccccc2s1)NCc1ccc2c(c1)OCO2 | 12.6µM*
COc1cccc(C(N)c2nc(-c3cc(F)cc(F)c3)cs2)c1 (stereo not drawn) | i
Cc1ccc(NS(=O)(=O)c2ccc(OCC(=O)NCc3ccncc3)cc2)cc1 | i
CC(C)(C)c1ccc(C(=O)NCC(=O)N2CCCCCC2)cc1 | i
CC(NC(=O)COc1cccnc1[N+](=O)[O-])c1ccc(Cl)cc1 (stereo not drawn) | i
CC(=O)Nc1sc(NC(=O)c2ccco2)nc1-c1cccs1 | i
CC(NC(=O)OCc1ccccc1)C(=O)Oc1cc2oc(=O)cc(-c3ccccc3)c2cc1Cl (stereo not drawn) | 4.47µM*
COc1ccc(Cl)cc1C(=O)OCC(=O)NC1CCCC(C)C1C (stereo not drawn) | 17.8µM*
COc1cccc(C(O)c2nc(-c3ccncc3)cs2)c1 (stereo not drawn) | i
O=C(COC(=O)COc1ccc(Cl)cc1Br)NC1CC1 | i
CC(CN1CCOCC1)OC(=O)c1ccc(Br)cc1 (stereo not drawn) | 15.8µM*
C=CCSc1nc(C)cc2c1C(=O)OC2 | 10µM*
CC(CN1CCOCC1)OC(=O)CCc1ccccc1 (stereo not drawn) | i
